UCHL1 inh: inhibitors of human UCHL1 deubiquitinase | AID 1645859 | P09936 | purified UCHL1, Ub-rhodamine cleavage fluorescence | actives 0.2% (n = 47,000) | inhibition, % at 20 µM
USP8 inh: human USP8 deubiquitinase inhibition; inhibition, % at 20 µM; P40818; actives 4.2% (n = 47,000); purified USP8, Ub-rhodamine cleavage fluorescence, 30 min; AID 1645853
USP10 block: inhibitors of human USP10 deubiquitinase | actives 1.1% (n = 47,000) | purified USP10, Ub-rhodamine fluorescence, 60 min | inhibition, % at 20 µM | AID 1645856 | Q14694
USP7 block: blocks human USP7 ubiquitin-rhodamine cleavage; actives 0.3% (n = 47,000); Q93009; inhibition, % at 20 µM; purified USP7, Ub-rhodamine cleavage fluorescence
USP30 inh: blocks human USP30 ubiquitin-rhodamine cleavage; Q70CQ3; inhibition, % at 25 µM; actives 5.3% (n = 47,000); AID 1645860; purified USP30, Ub-rhodamine cleavage fluorescence
USP17 block: human USP17-like deubiquitinase inhibition | purified USP17, Ub-rhodamine cleavage fluorescence, 3 h | inhibition, % at 50 µM | A8MUK1 | actives 6.5% (n = 47,000)
Active calls of the source: *; i = inactive; / = not tested or not shown. A selection: hits, their analogues and other compounds. The true share with any hit is near 13%. No stated cut-off is given here; in the data, active means inhibition above about 30%; inactive means the rest.

SMILES	UCHL1 inh	USP8 inh	USP10 block	USP7 block	USP30 inh	USP17 block
O=C(CCCn1c(=O)[nH]c2cc(Cl)ccc2c1=O)NC1CCN(Cc2ccccc2)CC1	2	3	0	-5	1	2
COc1cc2c(C#N)c(N3CCCC3)nc3c2c(n1)NC(C)(c1ccc(-c2ccccc2)cc1)N3 (configuration not stated)	17	39*	-7	35*	i	-25
Cc1noc(-c2cccn(Cc3cc(=O)n4ccccc4n3)c2=O)n1	-4	10	-4	-1	-1	0
CCCOc1cccc(C(=O)Nc2ccc(-n3cnnn3)cc2)c1	2	48*	19	6	83*	51*
CCn1cc(S(=O)(=O)Nc2ccccc2F)c2cccnc21	0	18	5	-2	-35	8
O=C(C1CC1)N1CCC2(C1)c1ccccc1S(=O)(=O)N2Cc1ccc(F)cc1 (configuration not stated)	3	8	2	2	36*	14
O=C(CN1C(=O)c2cccc3cccc1c23)NCCSCc1ccc(Cl)c(Cl)c1	-4	53*	40*	1	0	-3
O=C(c1ccco1)N1CCN=C1SCc1ccccc1F	-1	1	-2	-7	-3	-12
Cn1c(-c2c(N)n(Cc3ccc(Cl)cc3)c3nc4ccccc4nc23)nc2ccccc21	-132	57*	-6	-143	-52	-13
COc1ccc(CCNC(=O)c2cc(S(=O)(=O)N3CCOCC3)ccc2F)cc1OC	-3	-3	-4	-1	0	-10
COc1ccc(NC(=O)C2CC(=O)Nc3nc(SCc4ccccc4)nn32)cc1 (configuration not stated)	-1	4	15	3	10	-2
Cc1ccc(NC(=O)Cn2cccc2-c2nnc(C3CC3)o2)c(C)c1	-2	0	0	-1	34*	1
COc1cc(Br)c(CC(=O)OCC(=O)c2cc(C)n(-c3ccc(Cl)cc3)c2C)cc1OC	-2	-7	-6	-1	-59	-28
Cc1nn(-c2ccc(-c3ccccc3)nn2)c(C)c1S(=O)(=O)NC(C)C	10	-27	6	3	21	37*
COc1ccc2c(c1)c1ncn(Cc3ccc4c(c3)OCO4)c(=O)c1n2C	-2	26	-1	5	48*	35*
O=C(N1CCc2c(nc(N3CCCC3)[nH]c2=O)C1)C1(c2ccccc2)CC1	0	17	-2	1	13	5
Cc1ccc(CNC(=O)c2ccc(N3CCC(C)CC3)c([N+](=O)[O-])c2)cc1	-4	-11	5	4	-1	-7
COC(=O)c1c(-c2c(Cl)cccc2Cl)noc1/C=C/Nc1ccc(C(=O)O)cc1	-8	26	-2	10	-35	7
Cc1ccc(OCCNC(=O)c2nc(-n3cnnc3)ccc2Br)cc1C	-8	-52	-7	-12	-110	1
O=C(O)c1ccccc1C(=O)Nc1ccc(SC(C(=O)Nc2ccccc2Cl)c2ccccc2)cc1 (configuration not stated)	4	-1	49*	-2	4	47*
CCC(CC)C(=O)Nc1ccc(C(N)=O)cc1	0	15	-4	4	11	17
Cc1ccc(NC(=O)c2cnn3c2NC(C(=O)O)=CC3/C=C/c2ccccc2)cc1 (configuration not stated)	-164	34*	-6	-142	5	19
COc1ccc(-c2nc(CNS(=O)(=O)c3ccc(OC)cc3)cs2)cc1	-1	-2	3	1	0	49*
Cc1cnc(C(=O)N2CCC3(CC2)CCN(c2cnn(C)c2)C3=O)cn1	3	-60	1	2	-10	-17
COc1ccc(Br)cc1CNC(=O)C1CCCN(c2nnc(N3CCCC3=O)s2)C1 (configuration not stated)	-1	-11	-2	-1	-29	40*
O=C(Nc1ccc(Br)c(C(=O)c2ccccc2)c1)c1ccc(S(=O)(=O)N2CCc3ccccc3C2)cc1	3	-11	7	7	9	8
CCOc1ccc(-c2nnc(NC(=O)C3CCN(S(=O)(=O)c4ccc5c(c4)CCC5)CC3)o2)cc1	9	-120	44*	23	28	9
O=C(c1ccc(F)cc1Cl)N1CCN(c2nc(-c3ccccc3)no2)CC1	0	2	2	-13	-2	-2
C/C1=C/C=C/[C@H](C)[C@H](O)[C@@H](C)[C@@H](O)[C@@H](C)[C@H](O)[C@H](C)[C@@H](O)[C@@H](CO)/C=C(/C)C(=O)c2c(O)c(C)c(O)c3c2C(=O)C=C(NC1=O)C3=O	-9	-60	-6	-20	-138	9
O=C(Cc1ccccc1[N+](=O)[O-])Nc1cnn(Cc2ccc(F)cc2)c1	-3	-143	-1	-3	32*	-28

Compound activity as filed in PubChem.
